High-throughput results from PubChem.
PI5P4K alpha inh: PI5P4K alpha (human) kinase inhibition; P48426; PI5P4Kalpha enzyme, ADP-Glo luminescence, 60 min; stronger effect = lower value; max response, %; actives 1.2% (n = 330,000); active = max response of -50% or lower; inconclusive = between -30% and -50%; inactive = -30% or higher; note: value at the top dose of about 77 µM; % is set by controls: 0 for no effect and ±100 for the full control effect
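Human PI5P4Kalpha with substrate in 0.038 M HEPES pH 7.4, 0.28 mM EGTA, 0.1% CHAPS, 5% DMSO; reaction started with 5 microM ATP (final), 60 min at room temperature. ADP formed read by ADP-Glo luminescence.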
BLM helicase inh-1: blocks DNA unwinding by human BLM helicase; P54132; recombinant BLM DNA unwinding, fluorescence dequenching; Potency, µM (series often up to 56.1 µM), without a hit: top-dose activity change, negative = inhibition, usual class: inhibitors; actives 0.2% (n = 350,000);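 note: potency is the fitted concentration of half-maximal effect; plate controls were vehicle for no effect and no enzyme for full effect; nearly all actives have a fitted effect of over 35% in size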
WRN helicase inh-1: WRN helicase (human) inhibition | WRN helicase unwinding, fluorescent forked duplex, kinetic | Potency, µM (series often up to 114 µM), inactives show top-dose activity change, negative = inhibition, actives largely listed as inhibitors | Q14191 | actives 0.46% (n = 360,000); note: potency is the fitted concentration of half-maximal effect; % is set by controls: 0 for no effect and ±100 for the full control effect; nearly all actives have a fitted effect of over 55% in size
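WRN at 20 nM final was preincubated with compound for 15 min at room temperature; reaction started with 100 nM forked duplex oligonucleotide carrying fluorophore and quencher plus 2 mM ATP (final). Unwinding followed kinetically by red fluorescence (ex 525/em 598 nm).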
FEN1 inh-1: inhibitors of human flap endonuclease 1. P39748. actives 0.35% (n = 390,000). Potency, µM (top dose mostly 114 µM), without a hit: top-dose activity change, negative = inhibition, usual class: inhibitors. Recombinant FEN1 flap cleavage, fluorescence, 15 min; note: potency is the fitted concentration of half-maximal effect; % is set by controls: 0 for no effect and ±100 for the full control effect; nearly all actives have a fitted effect of over 65% in size
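Reaction started by adding substrate (50 nM final) to 10 nM enzyme after 15 min room-temperature compound preincubation. Reads at 0 and 15 min, with data normalized and fitted to a four-parameter Hill equation.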
APE1 inh: APE1 (human) endonuclease inhibition. P27695. recombinant APE1, TAMRA/BHQ-2 abasic DNA cleavage fluorescence. Potency, µM (top dose mostly 65.8 µM), inactives show at the highest dose activity change, negative = inhibition, usual class: inhibitors. actives 0.35% (n = 350,000). AID 2517;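 note: potency is the fitted concentration of half-maximal effect; plate controls were vehicle for no effect and reference inhibitor for full effect; nearly all actives have a fitted effect of over 55% in size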
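Endonuclease cleavage of a quenched abasic-site DNA duplex (50 nM) by APE1 (0.75 nM) was tracked by TAMRA dequenching. Compounds were preincubated with enzyme 15 min at room temperature; data normalized to buffer-only and DMSO wells plus NSC13755 control.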
RECQ1 inh-1: blocks DNA unwinding by human RECQ1; AID 2549; actives 0.54% (n = 240,000); Potency, µM (series often up to 57.3 µM), for the others: top-dose activity, negative = inhibition, actives largely listed as inhibitors; RECQ1 DNA unwinding, red fluorescence kinetic read; P46063;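 note: potency is the fitted concentration of half-maximal effect; plate controls were vehicle for no effect and no enzyme for full effect; nearly all actives have a fitted effect of over 30% in size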
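RECQ1T1 50 nM; forked duplex (20 bp + 30-nt ss tails) 200 nM, ATP 2 mM final; pH 8.0, 2 mM MgCl2, 2.5 ug/ml poly(dI-dC); 15 min compound preincubation; discontinuous kinetic read over 2 h at RT.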
BLM inh: BLM (human) helicase inhibition, confirmation; actives 40% (n = 220); BLM DNA unwinding, fluorescence quenching, biochemical; Potency, µM, without a hit: max response, negative = inhibition, most hits filed as inhibitors; shares compounds with BLM helicase inh-1;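 note: strand separation dequenches TAMRA so unwinding raises red fluorescence; potency is the fitted concentration of half-maximal effect; series mostly up to about 69 µM; % is set by controls: 0 for no effect and ±100 for the full control effect; nearly all actives have a fitted effect of over 45% in size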
RECQ1 conf: confirmation of human RECQ1 helicase inhibitors; shares compounds with RECQ1 inh-1; RECQ1 helicase DNA unwinding, fluorescence; Potency, µM (top dose mostly 229 µM), inactives show at the highest dose activity change, negative = inhibition, actives largely listed as inhibitors; actives 28% (n = 610); note: potency is the fitted concentration of half-maximal effect; % is set by controls: 0 for no effect and ±100 for the full control effect; nearly all actives have a fitted effect of over 45% in size
ADP FP counter: counter-screen for RECQ1 inhibitors: ADP displacement; Potency, µM (doses to about 228 µM), inactives show top-dose activity change, negative = inhibition, actives largely listed as inhibitors; ADP fluorescence polarization displacement counterscreen; shares compounds with RECQ1 inh-1; actives 27% (n = 530); note: potency is the fitted concentration of half-maximal effect; % is set by controls: 0 for no effect and ±100 for the full control effect; nearly all actives have a fitted effect of over 45% in size
RECQ1 inh-2: confirmation of human RECQ1 helicase inhibitors; Potency, µM (series often up to 119 µM), for the others: at the highest dose activity, negative = inhibition, usual class: inhibitors; shares compounds with RECQ1 inh-1; actives 15% (n = 1,100); recombinant RECQ1 DNA unwinding, red fluorescence; note: potency is the fitted concentration of half-maximal effect; % is set by controls: 0 for no effect and ±100 for the full control effect; nearly all actives have a fitted effect of over 50% in size
FEN1 inh-2: confirmation of human FEN1 inhibitors; Potency, µM, usual class: inhibitors; shares compounds with FEN1 inh-1; actives 79% (n = 880); AID 720498; FEN1 flap cleavage, TAMRA/BHQ2 fluorogenic DNA substrate; note: potency is the fitted concentration of half-maximal effect; nearly all actives have a fitted effect of over 60% in size
WRN helicase inh-2: confirmation of human WRN helicase inhibitors | shares compounds with WRN helicase inh-1 | WRN helicase DNA unwinding, fluorescence kinetic | Potency, µM (series often up to 57.1 µM), for the others: at the highest dose activity, negative = inhibition, actives largely listed as inhibitors | actives 63% (n = 610); note: potency is the fitted concentration of half-maximal effect; nearly all actives have a fitted effect of over 65% in size
TO displacement: counter-screen for WRN helicase inhibitors: DNA binding; AID 720499; actives 10% (n = 610); Potency, µM (doses to about 57.1 µM), for inactives: top-dose activity change, negative = inhibition, actives largely listed as inhibitors; shares compounds with WRN helicase inh-1; thiazole orange DNA binding displacement, fluorescence;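 note: drop in dye fluorescence marks compound binding to DNA; potency is the fitted concentration of half-maximal effect; % is set by controls: 0 for no effect and ±100 for the full control effect; nearly all actives have a fitted effect of over 60% in size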
BLM helicase inh-2: BLM helicase inhibition, WRN selectivity check; shares compounds with WRN helicase inh-1; Recombinant BLM helicase DNA unwinding, red fluorescence; Potency, µM (titrated, usually from 57.1 µM), inactives show top-dose activity change, negative = inhibition, actives largely listed as inhibitors; actives 60% (n = 610); AID 720503; note: potency is the fitted concentration of half-maximal effect; nearly all actives have a fitted effect of over 60% in size
An asterisk follows results filed as active; ? = inconclusive; . = no result shown; ! = repeats disagree; [ ] = dose if it differs, or a comment. Compounds with a hit are over-represented: about 1.5% of the library has one in this group of screens. Unless noted, calls come from the whole dose curve; as a rule, active = well fitted curve in the direction sought with a large enough effect; inconclusive = small, poorly fitted or top-dose-only effect, or another doubt; inactive = no such curve, though single readings can be large; an effect the other way counts as inactive or inconclusive.

SMILES	PI5P4K alpha inh	BLM helicase inh-1	WRN helicase inh-1	FEN1 inh-1	APE1 inh	RECQ1 inh-1	BLM inh	others
COc1ccc(C)cc1NC(=O)Nc1ccccc1OCc1cc(=O)n2ccccc2n1	.	-11%	.	-13%	.	.	.
CC(C)c1ccc(NC(=O)CN2C(=O)COc3ccc(S(=O)(=O)N4CCCCC4)cc32)cc1	.	-3%	.	-5%	.	.	.
Cc1nc2cc(-c3ccsc3-n3c(C)ccc3C)[nH]n2c(=O)c1Cl	?	16µM*	?	?	?	2.8µM*	?	RECQ1 conf=40µM*;ADP FP counter=32µM*;RECQ1 inh-2=?
O=C(O)c1cccc2cc(-c3ccccc3)oc(=O)c12	2	-5%	-7%	-3%	24%	.	.
CCN(C(=O)CSc1ncc(S(=O)(=O)c2ccc(C)c(Cl)c2)c(=O)[nH]1)c1cccc(C)c1	.	2%	.	4%	.	.	.
CN(CCC#N)C(=O)COC(=O)c1c2c(nc3ccccc13)/C(=C/c1ccco1)CC2	-68*	14µM*	?	50µM*	14µM*	16µM*	?	RECQ1 inh-2=?;FEN1 inh-2=67*
Cc1ccc(-c2nc3c(c(SCC(=O)Nc4cccc(C(=O)O)c4)n2)Cc2cccc(C)c2O3)cc1	.	4.5µM*	.	?	1.9µM*	.	14µM*	RECQ1 conf=6.5µM*;WRN helicase inh-2=2.2µM*;TO displacement=2.7µM*;BLM helicase inh-2=0.86µM*
COc1ccccc1CNC(=O)COC(=O)c1cc(-c2ccco2)nc2ccccc12	.	11µM*	35µM*	50µM*	11µM*	?	18µM*	RECQ1 inh-2=?;WRN helicase inh-2=19µM*;TO displacement=?;BLM helicase inh-2=17µM*
Oc1ccc(NCc2ccccc2OCc2ccccc2F)cc1	-23	28µM*!	?	?	?	-10%	?	FEN1 inh-2=?
Cc1c(/C=C(\C#N)C(=O)Nc2cccc(Cl)c2)c2ccccc2n1Cc1ccccc1	.	-7%	.	?	.	.	.
